# Test results taken from paper PMC5540273 (PLoS ONE, 2017).
# Assays:
# Conditions in all cases: concentration: 1 μM, replicates: in singlicate; n = 1
# STK36 = test system: STK36
# STK39 = test system: STK39
# SYK = test system: SYK
# SgK110 = test system: SgK110
# TAK1 = test system: T1, TAK1
# T1 construct: gene MAP3K7
# TAOK1 = test system: TAOK1
# TAOK2 = test system: TAOK2
# TAOK3 = test system: TAOK3
# TBK1 = test system: TBK1
# TEC = test system: TEC
# TESK1 = test system: TESK1
# TGFBR1 = test system: TGFBR1
# TGFBR2 = test system: TGFBR2
# TIE1 = test system: TIE1
# TIE2 = test system: T2, TIE2
# T2 construct: gene TEK
# TLK1 = test system: TLK1
# TLK2 = test system: TLK2
# TNIK = test system: TNIK
# TNK1 = test system: TNK1
# TNK2 = test system: TNK2
# 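Also: KINOMEscan kinase panel screen.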
Structure (SMILES),%Inh (STK36),%Inh (STK39),%Inh (SYK),%Inh (SgK110),%Inh (TAK1),%Inh (TAOK1),%Inh (TAOK2),%Inh (TAOK3),%Inh (TBK1),%Inh (TEC),%Inh (TESK1),%Inh (TGFBR1),%Inh (TGFBR2),%Inh (TIE1),%Inh (TIE2),%Inh (TLK1),%Inh (TLK2),%Inh (TNIK),%Inh (TNK1),%Inh (TNK2)
O=C(Nc1cccc(-c2nn3ccccc3c2-c2ccnc(Nc3cccc(F)c3)n2)c1)c1c(F)ccc(F)c1Cl [GSK357952],99.3%,35%,16%,0%,0%,33%,0%,34%,3%,60%,0%,2%,19%,48%,22%,0%,0%,0%,91.6%,21%
COc1cc(Nc2ncc3c(C)nc(-c4cc5ccccc5[nH]4)n3n2)cc(OC)c1OC [GW869516],6%,0%,53%,0%,48%,0%,0%,0%,58%,0%,1%,14%,0%,46%,32%,0%,0%,47%,49%,17%
Clc1ccc(-c2nn3ncccc3c2-c2ccnc(Nc3ccc4c(c3)OCCO4)n2)cc1 [GW829116],79%,0%,0%,11%,0%,0%,19%,0%,19%,0%,11%,46%,23%,24%,0%,0%,0%,31%,46%,0%
Nc1ncc(-c2ccc3nccc(-c4ccncc4)c3c2)cc1S(=O)(=O)N1CCOCC1 [GSK1627798],0%,0%,12%,0%,0%,0%,0%,0%,10%,9%,2%,0%,5%,3%,0%,0%,0%,0%,0%,11%
COc1cc(Nc2nccc(-c3c(-c4cccc(NC(=O)c5c(F)cccc5F)c4)nn4ncccc34)n2)cc(OC)c1OC [GSK327238],100%,13%,74%,69%,15%,58%,39%,63%,12%,95.2%,51%,1%,11%,90.6%,96.9%,42%,12%,80%,100%,69%
COc1cccc(C2=C(Nc3ccc(Cl)c(C(=O)O)c3)C(=O)NC2=O)c1 [SB-390769],0%,13%,34%,57%,0%,100%,100%,100%,100%,0%,20%,0%,6%,25%,17%,5%,0%,0%,0%,17%
CSc1cccc2c(-c3ccncn3)c(-c3ccc(F)cc3)nn12 [GW514786],38%,10%,42%,0%,9%,0%,0%,0%,8%,0%,31%,28%,24%,6%,0%,0%,0%,0%,8%,6%
Cl.c1ccc(-c2ccc3c(Nc4ccc5[nH]ncc5c4)ccnc3c2)nc1 [GW440137],0%,6%,27%,6%,0%,0%,0%,0%,21%,0%,63%,31%,50%,1%,0%,15%,5%,18%,2%,8%
Cc1occc1-c1ncc(OC[C@@H](N)Cc2c[nH]c3ccccc23)cc1-c1ccc2[nH]nc(C)c2c1.O=C(O)C(F)(F)F [GSK682037],0%,15%,0%,0%,97.9%,97.7%,36%,83%,0%,0%,19%,0%,0%,18%,0%,0%,0%,97.2%,15%,0%
Fc1ccc(-c2ncn(C3CCNCC3)c2-c2ccnc(Oc3ccc(-c4ccccc4)cc3)n2)cc1 [SB-245391],8%,14%,0%,0%,42%,28%,6%,20%,8%,5%,19%,59%,16%,46%,31%,3%,35%,11%,10%,0%
O=c1[nH]cc(-c2ccc(N3CCOCC3)cc2)c2sc(-c3cn[nH]c3)cc12 [GSK2276055],0%,3%,0%,0%,53%,68%,5%,21%,25%,0%,55%,0%,0%,0%,0%,25%,19%,10%,0%,0%
Oc1cc(Nc2ccnc3cc(I)ccc23)ccc1F [GW552771],0%,21%,19%,0%,0%,0%,0%,0%,0%,12%,13%,62%,99.9%,0%,0%,10%,0%,47%,4%,2%
CC(=O)Nc1nc2cnc(Nc3cc(NC(=O)c4cccc(C5(C#N)CC5)c4Cl)ccc3C)nc2s1,0%,0%,5%,19%,3%,0%,0%,0%,0%,0%,0%,4%,0%,7%,8%,14%,0%,16%,88%,0%
COc1cccc(-c2ccc3c(NC(=O)C4CC4)n[nH]c3n2)c1 [SB-710903],0%,17%,19%,0%,0%,30%,4%,0%,13%,0%,36%,27%,0%,0%,0%,3%,0%,82%,0%,9%
Cl.Cl.NCC(NC(=O)c1cc(-c2ccccc2)c(-c2ccnc3[nH]ccc23)s1)c1ccccc1 (stereo not drawn) [GSK1321561],29%,8%,5%,0%,35%,4%,0%,0%,24%,11%,16%,0%,0%,13%,0%,54%,0%,86%,0%,7%
